Measured values taken from publication PMC12136788.
Changes are numbered by the printed parent chain. Whole data set: some 24,000 sequences, median “enrichment r” near 0.99, cut for the highest 2% near 3.7. The list comes from a sample in which the highest values are over-represented; it also holds similar and randomly drawn sequences.

T1: UNK ZnF1-3 (human, UniProt Q9C0B0 31-174)
T1 sequence: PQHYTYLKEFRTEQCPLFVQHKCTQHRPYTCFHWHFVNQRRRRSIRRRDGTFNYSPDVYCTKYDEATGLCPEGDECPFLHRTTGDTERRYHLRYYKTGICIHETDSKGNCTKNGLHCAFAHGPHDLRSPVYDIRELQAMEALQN

B1: 55264158_55264526_802_CDS_ENSMUSG00000022185_ENSMUST00000148754|mouse|control|control (ssRNA)
RNA: GGGAGUUCUACAGUCCGACGAUCGAUGGACCUCCGGGUUAAGGUAUCUCCUAAUGUUACUUUCUUUACUUCGUGCUCCACAGGUGGGGGCAAGGCAACCUCCACUGACACCUGGGGUGGCGCCGGCAGCUCGGCUUCAGGCUCCAACAGAGGAUUGAGCAUCA
B2: chrX:71549400:71549401:+_ENSMUSG00000019087_ENSMUST00000019231|mus_hu|mus_mus_mus_hu_False|18_48 (ssRNA)
RNA: GGGAGUUCUACAGUCCGACGAUCGCAGUAGGAAGAGGGAAGCUCUUCAGUCCAGUGCGCUGCAGGGUGGGAAAGCAACAACACGGAACCAAUACUCCCCUCAACCCCCCCACUGGCAUGUCACACAACAAUCUGGGUCAAAGACAACAGAGGAUUGAGCAUCA
B3: chr6:42636609:42636610:-_ENSMUSG00000036667_ENSMUST00000045054|mus_hu|FALSE|FALSE (ssRNA)
RNA: GGGAGUUCUACAGUCCGACGAUCGGCAUCAAUACAGUAAACCCCCAGGGAGUCUUUCACUUCUGGCUCAACCUUUGCAUCCACUCCAGAGCCCUCGAGGAUUUUGGCCAAAGGUGCCAGGGAUGGGUGUACACCAAUGGGAGCCAACAGAGGAUUGAGCAUCA
B4: chr2:153237265:153237266:-_ENSMUSG00000061411_ENSMUST00000109784|mus_hu|FALSE|FALSE (ssRNA)
RNA: GGGAGUUCUACAGUCCGACGAUCAAAAAAAAAAAAAAAAAAGUGUCCUUGUGCCCAAAGUCUCAGGUGCUUGGAGUGUGGCUAGAAACAGCUCUUUUGGAUCCCACCUCUUUCAAAAACAAAAUGUACCAACUGGUGAGGCAGCAACAGAGGAUUGAGCAUCA
B5: chr2:153237265:153237266:-_ENSMUSG00000061411_ENSMUST00000109784|mus_mus|mus_mus_mus_hu_False|58_58 (ssRNA)
RNA: B4 RNA with U78C, G79A
B6: chr18:65376317:65376318:+_ENSMUSG00000024589_ENSMUST00000163516|mus_mus|motif|central (ssRNA)
RNA: GGGAGUUCUACAGUCCGACGAUCUGCUAUACCAACAGAAAACUAUCCCUUUCCUAGGAAACACUAGACAGGCUCAUGUCCGGACGCGGCAGCUGCUUCUCUGGCACACUGAAAACACUCUGGGGUGGAGUGUGCAUACACAGACAACAGAGGAUUGAGCAUCA
B7: chr2:153237265:153237266:-_ENSMUSG00000061411_ENSMUST00000109784|mus_mus|mus_mus_mus_hu_False|28_28 (ssRNA)
RNA: B4 RNA with A115G
B8: chr2:153237265:153237266:-_ENSMUSG00000061411_ENSMUST00000109784|mus_mus|mus_mus_mus_hu_False|1_28 (ssRNA)
RNA: B4 RNA with A115G, G137A, A138G, G140C, C141A, A142G
B9: chr2:153237265:153237266:-_ENSMUSG00000061411_ENSMUST00000109784|mus_mus|mus_mus_mus_hu_False|1_1 (ssRNA)
RNA: B4 RNA with G137A, A138G, G140C, C141A, A142G
B10: chr2:153237265:153237266:-_ENSMUSG00000061411_ENSMUST00000109784|mus_mus|mus_mus_mus_hu_False|28_58 (ssRNA)
RNA: B4 RNA with U78C, G79A, A115G
B11: 113287723_113287843_2736_3pUTR_ENSG00000114999_ENST00000233336|human|control|control (ssRNA)
RNA: GGGAGUUCUACAGUCCGACGAUCCCUUUUUCAUUGUAAGUUCUCACAUCUCAUCAUGUUCAAGGAGGCAUUGAUUUUCUCCUCUUUUGUAAAAGUCUCACCUGACUGCAGAAAUGUUUUCUUGAGCCAAGUAGAAAUGAGGAACAACAGAGGAUUGAGCAUCA
B12: chr3:149686290:149686291:-_ENSG00000070087_ENST00000452853|perfect_dup|FALSE|FALSE (ssRNA)
RNA: GGGAGUUCUACAGUCCGACGAUCUCCAAGAGUCAAACCGUUGGUAAAGAAACCUUCCCGGUCUUUUCCUACAAUCAUAUCUAUUUCUACUGGCGUGAUGCUCUGGAAGACGCCCCCGGCCGUGGCUGCCCAGACGUAUUUGGCCAACAGAGGAUUGAGCAUCA
B13: 153895285_153895405_106_5pUTR_ENSG00000143614_ENST00000368655|human|control|control (ssRNA)
RNA: GGGAGUUCUACAGUCCGACGAUCGGCACAGGGGAUCCAGACCCUGCUGACGGGACUAGGGACGGGGGUAGGGGAGGGGGGCGGGCCGGACCGGGGCGGGCGGGCGGAGCAGACACUGCGGUACAGACGGGGGCAGCGGCGGCGCAACAGAGGAUUGAGCAUCA
B14: chr14:76904540:76904541:+_ENSMUSG00000022010_ENSMUST00000022587|mus_mus|FALSE|FALSE (ssRNA)
RNA: GGGAGUUCUACAGUCCGACGAUCAAAGAAAUGGAAAAAUGUCUCAGUUGGUAAACUCCUAGAUCCAUCGCCACUGGUCUACACCAUUGGGAUUUCAUGCAAUUGCAGCCAAAUUAAAAAAACAGCCCCGUGGAAAAAAAAGAGCAACAGAGGAUUGAGCAUCA
B15: chr1:88750987:88750988:+_ENSMUSG00000053333_ENSMUST00000065694|mus_mus|FALSE|FALSE (ssRNA)
RNA: GGGAGUUCUACAGUCCGACGAUCUGAUAAGCCUCUUGUGUCCUGUGGUAUGGGGGUGUUCUCAUCUUUCAUAACUGGAGUACUAGAAUCUUCUUUUCCUCUGUCAGGAGUAGAGAUUGACAAUUUCUUAACACCAUCAACCAGCAACAGAGGAUUGAGCAUCA
B16: chr18:33744517:33744518:+_ENSG00000134759_ENST00000351393|hu_hu|motif|central (ssRNA)
RNA: GGGAGUUCUACAGUCCGACGAUCUAAGAACUUCUCAUUAGGUGAGAAGGCCAUCUGCGUGACUGUCAAACUGUGGAAAACGGAAUUCUGCACCUGUUUCCAAGAUGUAGUGUUCCAAAGAAUGAUAGCUGCAUGCUCUUUCUUCAACAGAGGAUUGAGCAUCA
B17: chr4:115894766:115894767:+_ENSMUSG00000028698_ENSMUST00000030464|mus_hu|mus_mus_mus_hu_True|38_38 (ssRNA)
RNA: GGGAGUUCUACAGUCCGACGAUCUUCCACACGGAAAUGUACUUCGGGUUUUCCAACGGCCAGUACCAGUCCGGCCAAACUACCCGAACAGGGUCCUGUCCUCCUCUCCUACAGAACACAACAAAAUGCCCCCGAACUUUCAAGCAACAGAGGAUUGAGCAUCA
B18: chr14:31813938:31813939:-_ENSMUSG00000021917_ENSMUST00000162092|perfect_dup|motif|central (ssRNA)
RNA: GGGAGUUCUACAGUCCGACGAUCAACUAUGUAGACAGUCCACCCAAACUGUUCAGCCACGUACCCGUAGAUAAACCCAACGGUUGCAGAAAAAAGAAUGAUCCCCUGAAACAUCUGUUCAGCUAGUUUCUGCCCCUUGUAAUCCAACAGAGGAUUGAGCAUCA
B19: chr7:72892646:72892647:-_ENSG00000009954_ENST00000339594|hu_hu|FALSE|FALSE (ssRNA)
RNA: GGGAGUUCUACAGUCCGACGAUCCUUGUCACUGUGCUUCCCUGGUUUCUUGGCAGGUGGGCCUUUUUUAGGAAUGUGAAAGUUAGUGUGCAGCUUAUUGGGCGACAUCAUCUUCAUCAUUUCUUCUAGAUGUUCUUCAGGAGACAACAGAGGAUUGAGCAUCA
B20: chr2:153237265:153237266:-_ENSMUSG00000061411_ENSMUST00000109784|mus_mus|mus_mus_mus_hu_False|8_18 (ssRNA)
RNA: GGGAGUUCUACAGUCCGACGAUCAAAAAAAAAAAAAAAAAAGUGUCCUUGUGCCCAAAGUCUCAGGUGCUUGGAGUGUGGCUAGAAACAGCUCUUUUGGAUCCCACCUCUUUCAAAAAACAGUGUACCAACUGGUGGAGGCAGCAACAGAGGAUUGAGCAUCA
B21: chr2:209110096:209110097:-_ENSG00000138413_ENST00000345146|hu_hu|FALSE|FALSE (ssRNA)
RNA: GGGAGUUCUACAGUCCGACGAUCUUCUUCAAAGUUAUGUACCAGGUAUGUCACCUUUUGGGUUCCGUCACUUGGUGUGUAGGUUAUCUCUACUUUUCCAGGCCCAGGAACAACAAAAUCAGUUGCUCUGUAUUGAUCCCCAUACAACAGAGGAUUGAGCAUCA
B22: chr2:153237265:153237266:-_ENSMUSG00000061411_ENSMUST00000109784|mus_mus|mus_mus_mus_hu_False|1_78 (ssRNA)
RNA: B4 RNA with G66A, G137A, A138G, G140C, C141A, A142G
B23: chr2:153237265:153237266:-_ENSMUSG00000061411_ENSMUST00000109784|mus_mus|mus_mus_mus_hu_False|1_58 (ssRNA)
RNA: B4 RNA with U78C, G79A, G137A, A138G, G140C, C141A, A142G
B24: chr2:153237265:153237266:-_ENSMUSG00000061411_ENSMUST00000109784|mus_hu|motif|central (ssRNA)
RNA: B4 RNA with U82G, A83G
B25: chr10:70731730:70731731:+_ENSG00000165732_ENST00000354185|hu_hu|motif|central (ssRNA)
RNA: GGGAGUUCUACAGUCCGACGAUCAACCUCAGGGAUGUCUAACCCACGUGCAGCAACAUUGGUUGCCACCAAAACUCCAAAACGGCCAUUUCUAAAACCUUUCAGGGUGAUUUCCCUUUGCUUCUGUGGAAUGUCUCCAUGCAACAACAGAGGAUUGAGCAUCA
B26: chr2:25965407:25965408:-_ENSG00000143970_ENST00000336112|hu_mus|FALSE|FALSE (ssRNA)
RNA: GGGAGUUCUACAGUCCGACGAUCAUGUGCUGCCGGAAUAAAAUCUCUAGGCAGGCUCUUUUCAUCAGAUGCUUGGCCUCUAGAGAAUAUGUAAUUCUCCUGGCCUAAAGUGGUUUGCUCACUCACUGGUGCCUCAGUCUUACCCAACAGAGGAUUGAGCAUCA
B27: chr3:138121269:138121270:+_ENSG00000158186_ENST00000289104|hu_hu|FALSE|FALSE (ssRNA)
RNA: GGGAGUUCUACAGUCCGACGAUCCAGGUGGCUUCCUUGUCUCUUUGAGAGGUGGGAAAGCCCGUGCCCUCUGGGCAAAGCCAGACCCUGUCUGCUCCCUGCCCACCUGCCCUUCUCCCUUCCUGUACCAAGUCCUUGGGCCAACAACAGAGGAUUGAGCAUCA

target: T1, UNK ZnF1-3; assay: nsRBNS (natural sequence RNA bind-n-seq); RBNS binding buffer (assumed for nsRBNS): 25 mM Tris pH 7.5, 150 mM KCl, 3 mM MgCl2, 0.01% Triton X-100, 500 ug/ml BSA, 20 U/ml SUPERase-In, 4 C; UNK is unkempt and MSI1 is Musashi-1; names of the RNAs are library labels; protein concentration not given here; high values mean tight binding

Question: With B1 as the binder, how does the binding signal read?
Answer: 0.664 enrichment R

Question: B2 was tested. Which binding signal did it give?
Answer: 1.29 enrichment R

Question: B3 was tested. Which binding signal did it give?
Answer: 1.69 enrichment R

Question: Which binding signal does the source give for B4 here?
Answer: 6.49 enrichment R

Question: B5 was tested. Which binding signal did it give?
Answer: 4.5 enrichment R

Question: B6 was tested. Which binding signal did it give?
Answer: 1.06 enrichment R

Question: With B7 as the binder, how does the binding signal read?
Answer: 3.18 enrichment R

Question: With B8 as the binder, how does the binding signal read?
Answer: 3.93 enrichment R

Question: How did the binding signal turn out when B9 was run?
Answer: 6.8 enrichment R

Question: B10 was tested. Which binding signal did it give?
Answer: 3.57 enrichment R

Question: For B11, which binding signal is on record?
Answer: 0.859 enrichment R

Question: For B12, which binding signal is on record?
Answer: 0.967 enrichment R

Question: B13 was tested. Which binding signal did it give?
Answer: 0.68 enrichment R

Question: Which binding signal does the source give for B14 here?
Answer: 3.35 enrichment R

Question: How did the binding signal turn out when B15 was run?
Answer: 0.857 enrichment R

Question: B16 was tested. Which binding signal did it give?
Answer: 0.574 enrichment R

Question: With B17 as the binder, how does the binding signal read?
Answer: 0.864 enrichment R

Question: How did the binding signal turn out when B18 was run?
Answer: 1.33 enrichment R

Question: Which binding signal does the source give for B19 here?
Answer: 0.485 enrichment R

Question: Which binding signal does the source give for B20 here?
Answer: 5.27 enrichment R

Question: How did the binding signal turn out when B21 was run?
Answer: 0.472 enrichment R

Question: How did the binding signal turn out when B22 was run?
Answer: 8.18 enrichment R

Question: With B23 as the binder, how does the binding signal read?
Answer: 7.14 enrichment R

Question: B24 was tested. Which binding signal did it give?
Answer: 5.88 enrichment R

Question: How did the binding signal turn out when B25 was run?
Answer: 0.937 enrichment R

Question: How did the binding signal turn out when B26 was run?
Answer: 0.767 enrichment R

Question: For B27, which binding signal is on record?
Answer: 0.645 enrichment R
